# Records with an inconclusive call do not appear. Activity calls are given as the source filed them. Unless noted, calls come from the whole dose curve; as a rule, active = well fitted curve in the direction sought with a large enough effect; inconclusive = small, poorly fitted or top-dose-only effect, or another doubt; inactive = no such curve, though single readings can be large; an effect the other way counts as inactive or inconclusive.
# Assays:
# [1] = qHTS Assay for Lipid Storage Modulators (AID 1519; calls by dose curve); conditions: Drosophila S3 cells, BODIPY lipid droplet/cell ratio, laser cytometry, cells loaded with oleic acid; for activity change, negative = inhibition: at 57.5 µM (top of the series)
# In short: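 Cells seeded at 5,000 per well were treated with compounds over a concentration series and loaded with oleic acid (400 uM, as added). Lipid droplet fluorescence (488 nm excitation, 500-530 nm channel) was read by laser-scanning cytometry and normalized to 20 uM Triacsin C.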
# [2] = target: DNA repair nuclease/redox regulator APEX1 (Homo sapiens) (UniProt P27695); assay: qHTS Validation Assay for Inhibitors of the Human Apurinic/apyrimidinic Endonuclease 1 (APE1) (AID 1705;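 note: TAMRA fluorescence gain over two minutes as APE1 cuts a quenched THF abasic duplex; % is set by controls: 0 for no effect and ±100 for the full control effect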)
# In short: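 Substrate: 50 nM final fluorophore/quencher THF-abasic duplex. Enzyme preincubated with compounds 15 min, RT. Progress derived from fluorescence difference, third minus first kinetic read.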
# [3] = target: Endonuclease 4 (Escherichia coli (strain K12)) (UniProt P0A6C1); assay: Counterscreen for APE1 Inhibitors: qHTS Validation Assay for Inhibitors of Endonuclease IV (AID 1708); note: % is set by controls: 0 for no effect and ±100 for the full control effect
# In short: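 Concentration-response counterscreen run identically to the APE1 assay: 15 min room-temperature preincubation of 2 nM enzyme with compound, reaction started with 50 nM quenched abasic DNA, progress taken from kinetic fluorescence.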
# [4] = qHTS for differential inhibitors of proliferation of Plasmodium falciparum line 7G8 (AID 1815);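 note: potency is the fitted concentration of half-maximal effect; parasite growth measured after three days of incubation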
# [5] = qHTS for differential inhibitors of proliferation of Plasmodium falciparum line GB4 (AID 1816); conditions: Potency: Plasmodium falciparum GB4 proliferation inhibition;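 note: potency is the fitted concentration of half-maximal effect; parasite growth measured after 72 h incubation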
# [6] = qHTS for differential inhibitors of proliferation of Plasmodium falciparum line 3D7 (AID 1876); note: potency is the fitted concentration of half-maximal effect
# [7] = qHTS for differential inhibitors of proliferation of Plasmodium falciparum line D10 (AID 1877);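 note: potency is the fitted concentration of half-maximal effect; parasites grown with compound for 72 h before DNA staining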
# [8] = qHTS for differential inhibitors of proliferation of Plasmodium falciparum line Dd2 (AID 1882); conditions: Potency: Plasmodium falciparum Dd2 proliferation inhibition; note: potency is the fitted concentration of half-maximal effect; nearly all actives have a fitted effect of over 65% in size
# In short: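 Dd2-infected erythrocytes (0.3% parasitemia, 2.5% hematocrit final) incubated with compound 72 h at 37 C, 5% CO2; lysed with saponin/Triton buffer containing SYBR Green I, incubated overnight in the dark, then read by fluorescence (485/535 nm). Normalized to 0.29 uM artemisinin and DMSO.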
# [9] = qHTS for differential inhibitors of proliferation of Plasmodium falciparum line W2 (AID 1883); conditions: Potency: Plasmodium falciparum W2 proliferation inhibition;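 note: potency is the fitted concentration of half-maximal effect; parasites grown with compound for 72 h before lysis and staining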
# [10] = qHTS for differential inhibitors of proliferation of Plasmodium falciparum line HB3 (AID 1886); conditions: Potency: Plasmodium falciparum HB3 proliferation inhibition;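 note: potency is the fitted concentration of half-maximal effect; parasites grown with compound for 72 h before SYBR Green readout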
# [11] = target: Ferritin light chain (Equus caballus) (UniProt P02791); assay: qHTS Validation Assay for Identification of Novel General Anesthetics (AID 2323); note: % is set by controls: 0 for no effect and ±100 for the full control effect
# In short: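 Normalized fluorescence response, scaled between free 1-AMA and 1-AMA/apoferritin complex, fitted to a four-parameter Hill equation for concentration-effect values. Binding mix: 10 uM horse-spleen apoferritin, 50% saturated 1-AMA in PBS; read 380/535 nm after 10 min.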
# [12] = target: ATP-dependent DNA helicase Q1 (Homo sapiens) (UniProt P46063); assay: qHTS Validation Assay for Inhibitors of RecQ-Like Dna Helicase 1 (RECQ1) (AID 2353);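 note: plate controls were DMSO vehicle for no effect and enzyme-free control for full effect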
# In short: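 50 nM RECQ1T1 preincubated 15 min with compound in Tris pH 8.0 buffer with MgCl2, DTT, Tween-20 and 2.5 ug/ml poly(dI-dC); started with 200 nM TAMRA/BHQ-2 forked duplex and 2 mM ATP. Unwinding read as fluorescence (525/598 nm), two reads 2 h apart.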
# [13] = Quantitative high throughput screen for delayed death inhibitors of the malarial parasite plastid, 96 hour incubation (AID 488745); note: potency is the fitted concentration of half-maximal effect; nearly all actives have a fitted effect of over 70% in size
# In short: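 Luciferase-expressing P. falciparum in erythrocytes (2% hematocrit, 0.1% parasitemia) incubated with compound for 96 h at 37 C, 5% CO2, in RPMI 1640 with 0.5% Albumax. Growth inhibition read as decreased luminescence.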
# [14] = Quantitative high throughput screen for delayed death inhibitors of the malarial parasite plastid, 48 hour incubation (AID 488752); note: potency is the fitted concentration of half-maximal effect; nearly all actives have a fitted effect of over 65% in size
# In short: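 Erythrocytes infected with firefly luciferase-expressing P. falciparum (2% hematocrit, 0.1% parasitemia) cultured with compound for 48 h at 37 C, 5% CO2, in RPMI 1640/0.5% Albumax. Growth inhibition read as loss of luminescence.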
# [15] = target: Transient receptor potential cation channel subfamily V member 1 (Homo sapiens) (UniProt Q8NER1); assay: HTS Assay for Compounds that Act as Enhancers of the Vanilloid Receptor 1 (AID 488979); note: 0% is about no effect
# In short: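 TRPV1-expressing cells loaded with Fluo-8 calcium dye; compounds added and calcium influx read kinetically for 3 min (agonist phase), then capsaicin at EC20 added and read 2 min more for enhancement. Fluorescence ex 480/em 520 nm.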
# [16] = target: Thyrotropin-releasing hormone receptor (Homo sapiens) (UniProt P34981); assay: qHTS for Small Molecule Agonists and Allosteric Enhancers of Human TRH Receptor: Validation Screen for Agonists (AID 493127;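 active = calcium activation more than 3 SD above the typical response in the agonist read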; note: 0% is about no effect); conditions: TRH receptor agonist cell assay; at 2 µM; stronger effect = higher value
# In short: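 TRHR cells loaded with fluo-8 calcium dye; FDSS kinetic fluorescence (Ex 480/Em 530) read at 1 s/cycle after 23 nL compound addition. Agonist-mode calcium response recorded before the 10 nM TRH (EC20) addition.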
# [17] = target: Galactokinase (Homo sapiens) (UniProt P51570); assay: qHTS Validation Assay for Inhibitors of Human Galactokinase (GALK) (AID 493189); note: 0% is about no effect
# In short: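 Enzyme activity is inferred from ATP consumption: human GALK phosphorylates galactose (100 uM) using 35 uM ATP for 1 h at room temperature, and luciferase-based Kinase-Glo Plus reports unconsumed ATP.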
# [18] = target: Voltage-gated inwardly rectifying potassium channel KCNH2 (Homo sapiens) (UniProt Q12809); assay: qHTS Assay for Small Molecule Inhibitors of the Human hERG Channel Activity (AID 588834);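 note: top concentration of the series differs between compounds; % is set by controls: 0 for no effect and ±100 for the full control effect; lower thallium flux fluorescence means stronger hERG block; nearly all actives have a fitted effect of over 50% in size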
# In short: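 Blockade is seen as reduced FluxOR thallium-flux fluorescence in U2OS cells expressing hERG from a BacMam construct, in Opti-MEM with 2% FCS. Concentration-response data fitted to the Hill equation for AC50.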
# [19] = target: RecQ-like DNA helicase BLM (Homo sapiens) (UniProt P54132); assay: qHTS Validation Assay for Inhibitors of Bloom's syndrome helicase (BLM) (AID 2364);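 note: plate controls were DMSO vehicle for no effect and enzyme-free control for full effect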
# In short: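 BLM 50 nM in 25 mM Tris-HCl pH 8.0, 5 mM NaCl, 2 mM MgCl2, 1 mM DTT, 0.01% Tween-20, 2.5 ug/ml poly(dI-dC); 15 min cpd preinc, RT. Start: 200 nM forked DNA + 2 mM ATP (final). TAMRA read, 2 reads 2 h apart.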
# [20] = Validation screen for inhibitors of Lassa infection (AID 463096; calls by dose curve; note: % is set by controls: 0 for no effect and ±100 for the full control effect)
# [21] = target: M-phase phosphoprotein 8 (Homo sapiens) (UniProt Q99549); assay: qHTS Validation Assay for Inhibitors for MPP8 Chromodomain Interactions with Methylated Histone Tails (AID 488949); note: potency is the fitted concentration of half-maximal effect; nearly all actives have a fitted effect of over 55% in size
# In short: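 Chemiluminescent proximity assay: histidine-tag capture via nickel acceptor beads, biotin peptide via streptavidin donor beads. Protein and peptide each at 50 nM, pH 7.4, with 30 min incubations at room temperature for complex formation, compound exposure and bead binding.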
# [22] = Validation screen for small molecules that induce DNA re-replication in SW480 colon adenocarcinoma cells (AID 504364); note: 0% is about no effect
# In short: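 SW480 cells (250/well) exposed 48 h at 37 C, 5% CO2, then Hoechst-stained 40 min. Nuclear DNA content imaged by fluorescence scanning (405 nm excitation, 500-530 nm emission); re-replication scored as increased nuclei with elevated intensity.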
# [23] = measured here: cell count channel max response
# [24] = measured here: lipid channel max response
# Sequence of Galactokinase (Homo sapiens) (P51570 whole entry, looked up): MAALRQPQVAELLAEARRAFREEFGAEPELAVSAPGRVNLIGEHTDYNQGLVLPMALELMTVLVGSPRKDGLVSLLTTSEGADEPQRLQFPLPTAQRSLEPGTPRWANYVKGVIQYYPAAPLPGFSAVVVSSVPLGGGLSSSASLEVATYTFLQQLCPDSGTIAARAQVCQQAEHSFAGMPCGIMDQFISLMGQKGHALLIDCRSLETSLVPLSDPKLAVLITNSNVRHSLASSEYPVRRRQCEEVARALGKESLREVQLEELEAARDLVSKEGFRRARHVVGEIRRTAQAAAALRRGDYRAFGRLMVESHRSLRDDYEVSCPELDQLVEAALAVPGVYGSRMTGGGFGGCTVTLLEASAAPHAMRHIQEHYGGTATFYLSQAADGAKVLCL
# Sequence of ATP-dependent DNA helicase Q1 (Homo sapiens) (P46063 whole entry, looked up): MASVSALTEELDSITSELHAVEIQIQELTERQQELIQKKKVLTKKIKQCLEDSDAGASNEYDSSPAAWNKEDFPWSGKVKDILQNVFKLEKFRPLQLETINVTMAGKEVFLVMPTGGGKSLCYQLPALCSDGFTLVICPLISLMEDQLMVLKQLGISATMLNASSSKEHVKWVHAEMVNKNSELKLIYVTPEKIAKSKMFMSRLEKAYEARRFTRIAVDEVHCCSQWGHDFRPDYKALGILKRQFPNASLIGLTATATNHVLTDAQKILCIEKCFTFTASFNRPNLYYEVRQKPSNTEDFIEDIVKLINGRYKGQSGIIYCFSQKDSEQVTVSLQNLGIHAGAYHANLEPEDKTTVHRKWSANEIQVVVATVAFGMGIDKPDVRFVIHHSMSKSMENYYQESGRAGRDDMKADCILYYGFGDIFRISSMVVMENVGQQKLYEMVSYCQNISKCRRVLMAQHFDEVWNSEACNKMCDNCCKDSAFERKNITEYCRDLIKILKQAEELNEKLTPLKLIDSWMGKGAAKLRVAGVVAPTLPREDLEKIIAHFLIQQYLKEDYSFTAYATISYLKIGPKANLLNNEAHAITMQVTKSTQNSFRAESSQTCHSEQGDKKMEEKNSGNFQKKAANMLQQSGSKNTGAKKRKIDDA
# Sequence of Thyrotropin-releasing hormone receptor (Homo sapiens) (P34981 whole entry, looked up): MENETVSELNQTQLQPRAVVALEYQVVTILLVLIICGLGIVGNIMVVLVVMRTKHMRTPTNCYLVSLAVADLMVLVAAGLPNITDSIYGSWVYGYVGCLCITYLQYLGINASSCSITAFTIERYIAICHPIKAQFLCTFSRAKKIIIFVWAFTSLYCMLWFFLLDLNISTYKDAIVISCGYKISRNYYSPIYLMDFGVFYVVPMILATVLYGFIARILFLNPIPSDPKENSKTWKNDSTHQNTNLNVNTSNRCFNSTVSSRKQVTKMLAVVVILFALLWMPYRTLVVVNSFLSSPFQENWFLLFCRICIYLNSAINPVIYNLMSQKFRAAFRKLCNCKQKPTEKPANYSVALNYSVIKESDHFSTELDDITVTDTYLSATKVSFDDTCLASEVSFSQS
# Sequence of Ferritin light chain (Equus caballus) (P02791 2-175 limits assumed): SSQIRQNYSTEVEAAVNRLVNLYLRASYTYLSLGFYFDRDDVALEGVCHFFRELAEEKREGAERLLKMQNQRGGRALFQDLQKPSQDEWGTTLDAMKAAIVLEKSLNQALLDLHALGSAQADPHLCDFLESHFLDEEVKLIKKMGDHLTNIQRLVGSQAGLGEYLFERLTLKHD
# Sequence of DNA repair nuclease/redox regulator APEX1 (Homo sapiens) (P27695 whole entry, looked up): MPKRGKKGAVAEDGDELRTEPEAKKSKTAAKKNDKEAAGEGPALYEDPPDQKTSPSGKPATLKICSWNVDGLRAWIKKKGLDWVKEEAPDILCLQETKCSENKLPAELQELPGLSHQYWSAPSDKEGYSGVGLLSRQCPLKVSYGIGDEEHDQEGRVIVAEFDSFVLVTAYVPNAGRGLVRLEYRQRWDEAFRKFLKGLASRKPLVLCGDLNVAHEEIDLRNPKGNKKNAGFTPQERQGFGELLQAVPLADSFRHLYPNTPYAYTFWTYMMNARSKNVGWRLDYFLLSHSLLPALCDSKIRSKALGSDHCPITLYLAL
# Sequence of Transient receptor potential cation channel subfamily V member 1 (Homo sapiens) (Q8NER1 whole entry, looked up): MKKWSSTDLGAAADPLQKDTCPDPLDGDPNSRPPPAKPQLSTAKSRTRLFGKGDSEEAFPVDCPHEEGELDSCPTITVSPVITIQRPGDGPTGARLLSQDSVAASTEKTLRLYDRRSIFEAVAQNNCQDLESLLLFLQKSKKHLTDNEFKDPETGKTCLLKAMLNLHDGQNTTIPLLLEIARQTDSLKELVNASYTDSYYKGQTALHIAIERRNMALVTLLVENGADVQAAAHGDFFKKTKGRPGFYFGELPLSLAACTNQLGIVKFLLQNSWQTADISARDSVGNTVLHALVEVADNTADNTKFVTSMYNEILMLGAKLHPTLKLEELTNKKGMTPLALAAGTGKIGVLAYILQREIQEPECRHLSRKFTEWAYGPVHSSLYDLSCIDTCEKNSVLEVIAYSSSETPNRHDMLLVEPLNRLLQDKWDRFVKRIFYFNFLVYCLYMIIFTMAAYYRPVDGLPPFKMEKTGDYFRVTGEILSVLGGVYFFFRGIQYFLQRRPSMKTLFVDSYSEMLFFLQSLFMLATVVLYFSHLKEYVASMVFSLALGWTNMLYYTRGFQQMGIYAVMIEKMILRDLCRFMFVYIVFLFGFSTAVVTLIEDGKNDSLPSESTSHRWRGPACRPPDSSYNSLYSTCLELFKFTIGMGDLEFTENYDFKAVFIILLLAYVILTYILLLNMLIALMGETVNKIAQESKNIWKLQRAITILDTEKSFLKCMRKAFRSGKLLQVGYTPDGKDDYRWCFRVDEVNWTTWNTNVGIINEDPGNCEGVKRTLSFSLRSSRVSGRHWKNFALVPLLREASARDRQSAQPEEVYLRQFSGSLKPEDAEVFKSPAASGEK
# Sequence of M-phase phosphoprotein 8 (Homo sapiens) (Q99549 whole entry, looked up): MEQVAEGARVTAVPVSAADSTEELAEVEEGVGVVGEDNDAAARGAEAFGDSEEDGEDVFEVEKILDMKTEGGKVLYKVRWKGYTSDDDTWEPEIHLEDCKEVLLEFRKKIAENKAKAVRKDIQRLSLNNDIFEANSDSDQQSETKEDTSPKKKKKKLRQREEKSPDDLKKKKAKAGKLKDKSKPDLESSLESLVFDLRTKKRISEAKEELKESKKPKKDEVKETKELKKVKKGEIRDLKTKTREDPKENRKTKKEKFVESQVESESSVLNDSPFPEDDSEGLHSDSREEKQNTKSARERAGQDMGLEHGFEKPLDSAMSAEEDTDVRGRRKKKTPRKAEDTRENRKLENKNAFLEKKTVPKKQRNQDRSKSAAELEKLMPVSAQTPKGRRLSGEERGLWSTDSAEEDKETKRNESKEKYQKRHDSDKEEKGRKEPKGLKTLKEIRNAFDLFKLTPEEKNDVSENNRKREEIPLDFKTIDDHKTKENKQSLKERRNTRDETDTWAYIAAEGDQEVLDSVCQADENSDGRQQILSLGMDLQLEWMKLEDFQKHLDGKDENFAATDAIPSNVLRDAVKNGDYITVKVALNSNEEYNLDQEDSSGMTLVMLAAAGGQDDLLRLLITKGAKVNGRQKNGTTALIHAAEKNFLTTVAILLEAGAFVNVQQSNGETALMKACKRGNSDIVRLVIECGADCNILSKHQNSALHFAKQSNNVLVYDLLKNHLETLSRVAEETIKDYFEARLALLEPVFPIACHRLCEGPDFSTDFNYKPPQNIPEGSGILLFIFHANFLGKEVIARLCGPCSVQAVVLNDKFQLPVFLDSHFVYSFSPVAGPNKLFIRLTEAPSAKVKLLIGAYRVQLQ
# Sequence of RecQ-like DNA helicase BLM (Homo sapiens) (P54132 whole entry, looked up): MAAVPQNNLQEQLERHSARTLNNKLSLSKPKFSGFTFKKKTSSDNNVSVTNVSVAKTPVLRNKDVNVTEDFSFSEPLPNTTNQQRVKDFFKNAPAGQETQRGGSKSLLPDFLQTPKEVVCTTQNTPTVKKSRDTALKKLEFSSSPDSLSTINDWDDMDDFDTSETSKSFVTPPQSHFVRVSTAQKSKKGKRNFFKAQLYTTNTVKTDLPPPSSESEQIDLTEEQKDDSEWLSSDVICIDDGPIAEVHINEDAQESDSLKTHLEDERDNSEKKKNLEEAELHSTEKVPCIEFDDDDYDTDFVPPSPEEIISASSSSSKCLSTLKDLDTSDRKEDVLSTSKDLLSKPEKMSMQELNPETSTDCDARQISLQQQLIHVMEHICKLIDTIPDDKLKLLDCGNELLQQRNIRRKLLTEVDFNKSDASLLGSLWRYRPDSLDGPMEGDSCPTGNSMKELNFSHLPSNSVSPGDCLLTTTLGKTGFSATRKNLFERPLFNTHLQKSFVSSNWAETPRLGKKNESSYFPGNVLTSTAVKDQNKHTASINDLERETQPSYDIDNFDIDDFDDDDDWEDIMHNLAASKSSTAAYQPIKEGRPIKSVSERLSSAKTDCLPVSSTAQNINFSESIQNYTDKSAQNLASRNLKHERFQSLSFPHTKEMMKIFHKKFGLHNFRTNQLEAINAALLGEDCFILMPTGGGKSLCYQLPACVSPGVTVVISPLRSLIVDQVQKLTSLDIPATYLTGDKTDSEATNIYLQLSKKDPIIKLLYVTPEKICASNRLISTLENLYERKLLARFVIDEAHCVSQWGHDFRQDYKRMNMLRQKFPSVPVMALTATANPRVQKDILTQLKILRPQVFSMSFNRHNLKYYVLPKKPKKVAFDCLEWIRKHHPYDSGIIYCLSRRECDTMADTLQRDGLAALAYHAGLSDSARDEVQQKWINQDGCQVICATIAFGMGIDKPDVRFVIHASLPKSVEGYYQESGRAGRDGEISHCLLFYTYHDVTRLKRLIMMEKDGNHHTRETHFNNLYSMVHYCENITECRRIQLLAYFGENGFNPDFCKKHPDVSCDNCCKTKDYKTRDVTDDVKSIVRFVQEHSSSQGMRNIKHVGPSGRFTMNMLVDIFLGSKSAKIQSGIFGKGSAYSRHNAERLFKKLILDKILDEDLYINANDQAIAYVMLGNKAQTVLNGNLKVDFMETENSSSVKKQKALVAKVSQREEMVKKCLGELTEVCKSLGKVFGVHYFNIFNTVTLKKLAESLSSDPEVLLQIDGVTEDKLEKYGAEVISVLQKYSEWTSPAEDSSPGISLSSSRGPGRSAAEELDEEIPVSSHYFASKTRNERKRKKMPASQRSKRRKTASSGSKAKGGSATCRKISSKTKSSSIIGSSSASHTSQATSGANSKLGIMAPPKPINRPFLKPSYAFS
compound,measurement,setting,value
CC(C)[C@@]1(NC(=O)[C@@H]2C[C@@H]3c4cccc5[nH]cc(c45)C[C@H]3N(C)C2)O[C@@]2(O)C3CCCN3C(=O)[C@H](Cc3ccccc3)N2C1=O (stereo partly drawn),"activity change, negative = inhibition",[1],-0.282% (inactive)
same,max response,[1]; [23],-13.2%
same,max response,[1]; [24],-14.4%
same,Potency,[2],inactive
same,Potency,[3],inactive
same,Potency,[4],316 nM (active)
same,Potency,[5],1120 nM (active)
same,Potency,[6],1000 nM (active)
same,Potency,[7],2240 nM (active)
same,Potency,[8],1410 nM (active)
same,Potency,[9],891 nM (active)
same,Potency,[10],891 nM (active)
same,Potency,[11],inactive
same,outcome,[12],inactive
same,Potency,[13],1470 nM (active)
same,Potency,[14],1650 nM (active)
same,outcome,[15],inactive
same,activation,[16],0.125% (inactive)
same,outcome,[17],inactive
same,Potency,[18],inactive
CCCN1CCc2cccc3c2C1Cc1ccc(O)c(O)c1-3 (stereo not drawn),"activity change, negative = inhibition",[1],1.73% (inactive)
same,max response,[1]; [23],-26.8%
same,max response,[1]; [24],-25.9%
same,Potency,[2],inactive
same,Potency,[3],inactive
same,Potency,[4],2240 nM (active)
same,Potency,[5],2000 nM (active)
same,Potency,[6],2510 nM (active)
same,Potency,[7],2510 nM (active)
same,Potency,[8],3160 nM (active)
same,Potency,[9],2000 nM (active)
same,Potency,[10],2000 nM (active)
same,Potency,[11],inactive
same,outcome,[12],inactive
same,outcome,[19],inactive
same,Potency,[20],inactive
same,Potency,[13],2940 nM (active)
same,Potency,[14],1850 nM (active)
same,Potency,[21],20000 nM (active)
same,outcome,[15],inactive
same,activation,[16],1.44% (inactive)
same,outcome,[17],inactive
same,outcome,[22],inactive

# Source: PubChem BioAssay (NCATS)
